Measurements reported in PubChem BioAssay AID1159580 (chemical genetic matrix, 2015).
Values joined by “and” are separate entries in the source; they are usually repeats but may differ in a detail not shown here. Equal entries are not always repeated. In all, about 5,500 compounds went through this assay and about 2,000 (36%) were called active. Roughly 18% stayed inconclusive and do not appear here. Rule as the data show it: active = normalized growth mostly below about 0.91 (no sharp cut-off); inconclusive = no clear call, values can overlap the other calls; inactive = mostly above about 0.92. The list shows a part of the results.

Experiment: chemical genetic growth profiling, strain panel (AID 1159580);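 also: tested at 20 µM; growth read once vehicle control cultures reached saturation at 30 °C; 1 = growth at the plate median or of vehicle wells; lower values mean less growth of the strain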
Details: S. cerevisiae deletion strains, growth OD

Measured: normalized growth

C[N+](C)(C)CCOC(N)=O
inactive: locus YAL013W, strain DEP1, stronger effect = lower value 1.01 | locus YAL021C, strain ccr4, stronger effect = lower value 1.03 | locus YAL026C, strain drs2, stronger effect = lower value 1.01 | locus YAL030W, strain snc1, stronger effect = lower value 1.01 | locus YAL040C, strain CLN3, stronger effect = lower value 1.05 | locus YBL061C, strain skt5, stronger effect = lower value 1.03 | locus YBR009C, strain hhf1, stronger effect = lower value 0.997 | locus YBR021W, strain FUR4, stronger effect = lower value 1.06 | locus YBR023C, strain chs3, stronger effect = lower value 1.02 | locus YBR171W, strain sec66, stronger effect = lower value 1.02 | locus YBR229C, strain ROT2, stronger effect = lower value 1.01 | locus YBR231C, strain swc5, stronger effect = lower value 1.02 | locus YBR279W, strain paf1, stronger effect = lower value 1.01 | locus YCL011C, strain gbp2, stronger effect = lower value 1.01 | locus YCL016C, strain dcc1, stronger effect = lower value 1.03 | locus YCL029C, strain bik1, stronger effect = lower value 0.973 | locus YCL061C, strain MRC1 (second series), stronger effect = lower value 0.987 | locus YCL069W, strain vba3, stronger effect = lower value 1.03 | locus YCR088W, strain abp1, stronger effect = lower value 1.01 | locus YDL005C, strain med2, stronger effect = lower value 1.03 | locus YDL035C, strain GPR1, stronger effect = lower value 1.04 | locus YDL040C, strain nat1, stronger effect = lower value 1.02 | locus YDL074C, strain BRE1, stronger effect = lower value 0.995 | locus YDL101C, strain DUN1, stronger effect = lower value 0.986 | locus YDL185W, strain tfp1, stronger effect = lower value 0.953 | locus YDL192W, strain arf1, stronger effect = lower value 0.976 | locus YDR001C, strain nth1, stronger effect = lower value 1.02 | locus YDR069C, strain doa4, stronger effect = lower value 1.01 | locus YDR101C, strain arx1, stronger effect = lower value 1 | locus YDR137W, strain rgp1, stronger effect = lower value 1.04 | locus YDR150W, strain NUM1, stronger effect = lower value 1.01 | locus YDR159W, strain sac3, stronger effect = lower value 1.02 | locus YDR162C, strain NBP2, stronger effect = lower value 1.03 | locus YDR195W, strain ref2 1.06 | locus YDR297W, strain sur2, stronger effect = lower value 1.02 | locus YDR318W, strain mcm21, stronger effect = lower value 0.987 | locus YDR334W, strain swr1, stronger effect = lower value 1.02 | locus YDR335W, strain msn5, stronger effect = lower value 1.03 | locus YDR388W, stronger effect = lower value 0.984 | locus YDR392W, strain spt3, stronger effect = lower value 1.02 | locus YDR502C, strain sam2, stronger effect = lower value 0.99 | locus YEL003W, strain gim4, stronger effect = lower value 1.02 | locus YEL037C, strain rad23, stronger effect = lower value 1.02 | locus YEL061C, strain CIN8 (second series), stronger effect = lower value 1.01 | locus YEL061C, strain CIN8, stronger effect = lower value 1 | locus YER002W, strain NOP16, stronger effect = lower value 0.986 | locus YER015W, strain faa2, stronger effect = lower value 1.03 | locus YER016W, strain bim1, stronger effect = lower value 1.01 | locus YER110C, stronger effect = lower value 0.944 | locus YER111C, strain swi4, stronger effect = lower value 1.03 | locus YER155C, strain BEM2 (second series), stronger effect = lower value 1.03 | locus YER155C, strain BEM2, stronger effect = lower value 0.991 | locus YER167W, strain BCK2, stronger effect = lower value 1.01 | locus YFR010W, strain ubp6, stronger effect = lower value 1.02 | locus YGL078C, strain dbp3, stronger effect = lower value 0.986 | locus YGL086W, strain mad1, stronger effect = lower value 1 | locus YGL167C, strain pmr1, stronger effect = lower value 1.03 | locus YGL173C, strain kem1, stronger effect = lower value 1.02 | locus YGL227W, strain vid30, stronger effect = lower value 1.01 | locus YGL240W, strain doc1, stronger effect = lower value 1.02 | locus YGL248W, strain PDE1, stronger effect = lower value 1.01 | locus YGL253W, strain hxk2, stronger effect = lower value 1.02 | locus YGR078C, strain PAC10, stronger effect = lower value 0.992 and 0.993 | locus YGR135W, strain pre9, stronger effect = lower value 0.978 | locus YGR252W, strain gcn5, stronger effect = lower value 1.07 | locus YHR013C, strain ard1, stronger effect = lower value 1.04 | locus YHR027C, strain rpn1, stronger effect = lower value 1.01 | locus YHR030C, strain SLT2, stronger effect = lower value 1.01 and 0.989 | locus YHR079C, strain IRE1 (second series), stronger effect = lower value 0.962 | locus YHR079C, strain IRE1, stronger effect = lower value 0.998 | locus YHR094C, strain hxt1, stronger effect = lower value 0.976 | locus YHR129C, strain ARP1, stronger effect = lower value 1 | locus YHR142W, strain chs7, stronger effect = lower value 1.02 | locus YHR200W, strain rpn10, stronger effect = lower value 0.979 | locus YIL066C, strain RNR3, stronger effect = lower value 1.02 | locus YIL073C, strain SPO22, stronger effect = lower value 0.927 | locus YIL125W, strain kgd1, stronger effect = lower value 0.986 | locus YIR030C, strain dcg1, stronger effect = lower value 0.959 | locus YJL092W, strain hpr5, stronger effect = lower value 1.01 | locus YJL095W, strain BCK1 (second series), stronger effect = lower value 1.03 | locus YJL095W, strain BCK1, stronger effect = lower value 0.981 and 0.988 | locus YJL115W, strain asf1, stronger effect = lower value 1.02 | locus YJL129C, strain trk1, stronger effect = lower value 1.02 | locus YJL134W, strain LCB3, stronger effect = lower value 1 | locus YJL164C, strain tpk1, stronger effect = lower value 1.01 | locus YJL166W, strain qcr8, stronger effect = lower value 0.992 | locus YJL168C, strain set2, stronger effect = lower value 0.986 | locus YJL187C, strain SWE1 (second series), stronger effect = lower value 0.986 | locus YJL187C, strain SWE1, stronger effect = lower value 1.02 | locus YJR043C, strain POL32, stronger effect = lower value 1.05 | locus YJR066W, strain TOR1, stronger effect = lower value 0.999 | locus YJR075W, strain HOC1, stronger effect = lower value 0.989 | locus YKL009W, strain mrt4, stronger effect = lower value 0.957
